We go through 29 molecules from ChEMBL document CHEMBL1201862, “PubChem BioAssay data set” (2004).

Each structure is given as a SMILES string. Screen size: about 400,000 compounds; about 2,100 (0.53%) were called active. Inconclusive results (about 14%) are left out. No rule for the calls is given here. What follows is part of a selection rich in actives, with near analogues and random picks from the rest.

For the test, the target named is Ataxin-2 (Homo sapiens) (UniProt Q99700). Put plainly: qHTS for Inhibitors of ATXN expression. Format: functional.
Chain of Ataxin-2 (Homo sapiens) (Q99700 whole entry): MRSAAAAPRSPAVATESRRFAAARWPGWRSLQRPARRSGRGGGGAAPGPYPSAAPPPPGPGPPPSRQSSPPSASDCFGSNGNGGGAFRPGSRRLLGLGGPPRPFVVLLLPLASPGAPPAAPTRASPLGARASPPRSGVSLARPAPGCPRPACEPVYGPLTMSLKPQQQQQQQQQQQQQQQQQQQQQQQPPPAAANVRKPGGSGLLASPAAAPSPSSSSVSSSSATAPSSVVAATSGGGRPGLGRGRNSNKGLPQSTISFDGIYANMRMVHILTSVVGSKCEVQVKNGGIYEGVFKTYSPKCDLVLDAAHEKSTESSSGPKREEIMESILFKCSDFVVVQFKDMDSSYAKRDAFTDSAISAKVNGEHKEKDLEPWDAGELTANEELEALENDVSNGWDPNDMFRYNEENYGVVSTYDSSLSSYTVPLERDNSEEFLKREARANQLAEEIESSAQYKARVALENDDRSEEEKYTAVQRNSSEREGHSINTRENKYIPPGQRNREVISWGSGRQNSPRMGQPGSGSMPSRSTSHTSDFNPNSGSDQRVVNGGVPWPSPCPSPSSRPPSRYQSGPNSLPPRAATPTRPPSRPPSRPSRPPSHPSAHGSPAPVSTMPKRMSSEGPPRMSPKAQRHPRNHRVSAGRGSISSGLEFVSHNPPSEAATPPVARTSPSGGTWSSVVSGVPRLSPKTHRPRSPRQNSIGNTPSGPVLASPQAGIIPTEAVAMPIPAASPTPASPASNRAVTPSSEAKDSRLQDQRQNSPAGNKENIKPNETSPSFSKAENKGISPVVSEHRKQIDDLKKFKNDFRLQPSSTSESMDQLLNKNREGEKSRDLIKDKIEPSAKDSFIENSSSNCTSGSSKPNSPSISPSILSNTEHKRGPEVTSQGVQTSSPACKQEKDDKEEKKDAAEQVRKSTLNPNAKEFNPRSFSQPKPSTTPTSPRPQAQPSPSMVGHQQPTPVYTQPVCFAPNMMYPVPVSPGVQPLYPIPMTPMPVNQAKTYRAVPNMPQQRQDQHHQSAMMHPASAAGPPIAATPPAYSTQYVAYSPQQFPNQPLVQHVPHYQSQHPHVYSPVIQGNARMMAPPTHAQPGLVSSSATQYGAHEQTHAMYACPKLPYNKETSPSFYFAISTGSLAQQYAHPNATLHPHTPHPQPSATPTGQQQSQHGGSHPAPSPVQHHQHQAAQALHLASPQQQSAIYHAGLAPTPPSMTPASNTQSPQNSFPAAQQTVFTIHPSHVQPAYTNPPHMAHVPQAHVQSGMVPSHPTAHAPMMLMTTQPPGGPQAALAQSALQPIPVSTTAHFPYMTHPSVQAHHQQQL
As to `Cc1ccccc1C(=O)Nc1cc(C(F)(F)F)ccc1-n1cncn1`, the Potency result is “inactive”. With `CC1=CC(=Cc2sc3ccccc3[n+]2C)C=C(C)N1CC1CCCO1` (centres undefined) the entry was “inactive”; with `COc1ccc(NC(=O)c2c(NCc3cccc(F)c3)sc3c2CCC3)c(OC)c1`, 25.1 µM (active); with `Cc1ccc(CCC(=O)Nc2ccc(Br)cc2)o1`, “inactive”.

For the molecule `Cc1csc(N=C(S)Nc2cccc(Cl)c2)n1`, the Potency was 25.1 µM (active). The result for `COc1ccc(C(c2c(O)ccc3ccccc23)N2CCOCC2)c(OC)c1` (centres undefined) reads 15.8 µM (active); that for `Cc1cc(-c2cccs2)c2c(N)c(C(=O)c3ccc4c(c3)OCO4)sc2n1`, “inactive”; that for `COc1ccc(-c2sc3cc4c(cc3c2C#CC2(N)CCCCC2)OCO4)cc1`, 39.8 µM (active). In the case of `Nc1c(C(=O)Nc2ccccc2)sc2nc(-c3ccco3)ccc12`, the Potency result was “inactive”. The result for `CCOC(=O)/C=C/C(=O)Nc1ccc(S(=O)(=O)Nc2nccs2)cc1` reads “inactive”; that for `Nc1nc(Cl)cc(=O)n1Cc1ccc(Cl)cc1`, “inactive”.

`CC(C)CCN1C(=O)c2cccc3c(N)ccc(c23)C1=O`: the Potency entry was “inactive”. With `CCOc1ccccc1CNS(=O)(=O)c1c[nH]cn1` the entry was “inactive”. On to `Cc1ccc2sc(-c3ccc(NC(=O)/C=C\C(=O)O)cc3)nc2c1`, for which the Potency result is “inactive”. Regarding `CCN1C(=O)c2cccc3c(S(=O)(=O)NCc4ccccc4)ccc1c23`, the Potency result is “inactive”. Consider `NC(Cc1ccc(F)cc1)c1csc(Nc2nncc3ccccc23)n1` (centres undefined), for which the Potency was 39.8 µM (active). Regarding `CC(=O)c1cn(Cc2ccccc2)c(=O)n(Cc2ccc(F)cc2)c1=O`, the Potency result is “inactive”.

Take `O=c1c2ccccc2nc(/C=C/c2cc(Br)ccc2O)n1CCCO`: the Potency entry was “inactive”. The result for `Cn1cc(CN2CCC(n3nccc3NC(=O)c3ccc4c(c3)OCO4)CC2)cn1` reads “inactive”; that for `NNC(=O)c1oc2nc(-c3ccco3)cc(-c3ccco3)c2c1N`, “inactive”. With `Oc1nc(N2CCOCC2)cc2ccccc12` the entry was “inactive”; with `CN(C)CCNC(=O)C1CCN(Cc2cc3ccccc3n2Cc2ccccc2)CC1`, 28.2 µM (active); with `Cc1cccc(CS(=O)(=O)c2ncc(Cl)c(C(=O)NCc3ccccc3)n2)c1`, 31.6 µM (active).

For the molecule `CCN(Cc1cc(=O)n2cc(Cl)c(C)c(Cl)c2n1)Cc1nc(O)c2ccccc2n1`, the Potency entry is “inactive”. With `CCn1nc(NC(=O)C(C)C)c2cc3cccc(C)c3nc21` the entry was “inactive”. As to `C(=N\Nc1ncnc2ccccc12)/c1ccccc1`, the Potency result is “inactive”. The result for `O=C(Cc1ccc(Cl)cc1)N1CCc2ccccc2C1` reads “inactive”. With `CC1CCCCN1C(=O)COC(=O)c1cc(-c2cccs2)nn1-c1ccccc1` (centres undefined) the entry was “inactive”; with `CCOC(=O)c1c(NC(=O)CCl)sc(CN(C)C)c1-c1ccccc1`, 37.7 µM (active).
